TSG101-PTAP inh: blocks PTAP/TSG101 interaction to inhibit HIV-1 budding; Q99816; Fluorescence polarization, FITC-PTAP peptide / Tsg101 binding; Potency, µM (top dose mostly 115 µM), without a hit: at the top dose activity change, negative = inhibition, usual class: inhibitors; 340,000 tested, under 10 active; AID 493005; active means well fitted inhibition curve with a large enough effect in the main read-out, with a control signal flat, not every such curve was filed as active; inconclusive means small, poorly fitted or top-dose-only effect, or effect the other way, or a change in a side signal; inactive means no such curve, though single readings can be large or run the other way; further: % of control where 0% means no effect
Target sequence (Q99816 whole entry, looked up): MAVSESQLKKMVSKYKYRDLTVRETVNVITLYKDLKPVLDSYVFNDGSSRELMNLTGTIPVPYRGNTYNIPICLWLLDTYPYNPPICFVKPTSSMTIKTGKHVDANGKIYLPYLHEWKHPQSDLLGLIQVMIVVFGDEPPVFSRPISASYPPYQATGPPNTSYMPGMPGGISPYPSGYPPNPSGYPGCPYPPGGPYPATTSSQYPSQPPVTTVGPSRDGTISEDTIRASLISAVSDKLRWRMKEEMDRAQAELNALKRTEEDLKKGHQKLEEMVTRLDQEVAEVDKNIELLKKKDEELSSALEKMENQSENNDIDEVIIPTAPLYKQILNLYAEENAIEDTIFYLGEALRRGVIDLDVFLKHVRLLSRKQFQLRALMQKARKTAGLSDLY
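Steps: Tsg101 binding domain dispensed (10 uM final), compounds pinned in DMSO, FITC-labeled PTAP-motif peptide added (50 nM final); after 20 min binding at room temperature, polarization measured.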
MCF10A rereplic: inducers of DNA re-replication in MCF 10A breast cells | MCF 10A DNA re-replication, Hoechst nuclear intensity, 48 h | Potency, µM (top dose mostly 46.1 µM), for the others: at the highest dose activity, positive = re-replication, hits mostly activators | actives 2.9% (n = 350,000) | AID 624296; further: % of control where 0% means no effect; nearly all actives have a fitted effect of over 50% in size
KB-V1 cytotox: kills drug-selected multidrug resistant KB-V1 cells; KB-V1 MDR cells viability, CellTiter-Glo, 72 h; Potency, µM (series often up to 46.1 µM), usual class: cytotoxic; actives 3.4% (n = 400,000); AID 1347076; further: on the % scale 0 is the no-effect control and ±100 the full control effect; nearly all actives have a fitted effect of over 60% in size
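Drug-selected KB-V1 cells, grown in DMEM lacking phenol red with 10% FBS, receive compound titrations; after three days at 37 degrees C, surviving cell ATP is quantified by CellTiter-Glo luminescence and responses normalized and curve-fitted.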
SW480 rerep: inducers of DNA re-replication in SW480 colon cancer cells. SW480 DNA re-replication, Hoechst DNA content imaging, 48 h. actives 1.8% (n = 340,000). AID 624297. Potency, µM (highest dose often 46.1 µM), without a hit: top-dose re-replication activation, most hits filed as activators; further: % of control where 0% means no effect; nearly all actives have a fitted effect of over 55% in size
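Image-based DNA-content assay: after two days of treatment, nuclei were labelled with the DNA dye Hoechst and imaged, and hits were compounds raising the count of nuclei showing high fluorescence intensity.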
KB-3-1 tox: kills parental KB-3-1 adenocarcinoma cells. KB-3-1 viability, CellTiter-Glo ATP luminescence, 72 h. Potency, µM (doses to about 46.1 µM), actives largely listed as cytotoxic. actives 1.4% (n = 400,000); further: on the % scale 0 is the no-effect control and ±100 the full control effect; nearly all actives have a fitted effect of over 60% in size
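Cytotoxicity measured as CellTiter-Glo luminescence after 72 h at 37 C. Compound titrations were pinned onto drug-naive KB-3-1 parental adenocarcinoma cells grown in DMEM with 10% FBS, and normalized data fitted to concentration-response curves.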
PINK1 expr mod: modulators of PINK1 expression | PINK1 immunofluorescence, high-content cytometry, 24 h | Potency, µM (series often up to 76.6 µM), for inactives: top-dose activation (PINK1 increase), usual class: activators | actives 0.2% (n = 410,000) | AID 624263; active means well fitted activation curve with a large enough effect; inconclusive means small, poorly fitted or top-dose-only effect; cell line not stated here; further: % of control where 0% means no effect; nearly all actives have a fitted effect of over 65% in size
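PINK1 protein level read as immunofluorescence by microplate cytometer in a fixed, stained stable cell line after 24 h exposure to five compound concentrations, with CCCP as control.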
Active calls of the source: *; i = inactive; ? = inconclusive; / = no result shown; [ ] = another dose, or the depositor's remark. Rows were chosen to be rich in hits. Some 6.8% of all compounds tested hit in one or more screens of this group. Unless noted, the call rests on the fitted dose curve; in most records, active means well fitted curve in the direction sought with a large enough effect; inconclusive means small, poorly fitted or top-dose-only effect, or another doubt; inactive means no such curve, though single readings can be large; an effect the other way counts as inactive or inconclusive. Potency means the concentration at half of the fitted maximal effect.

SMILES	TSG101-PTAP inh	MCF10A rereplic	KB-V1 cytotox	SW480 rerep	KB-3-1 tox	PINK1 expr mod
O=C(c1ccccc1)N1CCCCC(Cl)C1=O (stereo not given)	-6%	-1%	i	-49%	i	-2%
CN(CC(=O)Nc1c(Cl)cccc1Cl)C(=O)c1cc2ccccc2cc1O	-2%	11%	i	-53%	i	10%
CC1CCCN(CCCOc2ccc(Br)cc2Cl)C1 (stereo not given)	-1%	?	?	?	i	3%
COC(=O)[C@@]1(Cc2ccc(F)cc2)[C@H]2c3cc(C(=O)N(C)C)n(CCCNc4ncc(C(F)(F)F)cc4Cl)c3C[C@H]2CN1C(=O)c1ccccc1	/	/	18µM*	/	?	1%
N#C/C(=C(/O)CSc1nnc(Cc2cccs2)n1C1CCCCC1)c1nc2ccccc2[nH]1	-6%	?	i	18µM*	?	0%
Oc1c(C(c2ccccc2Cl)N2CCCC2)sc2nc(-c3ccco3)nn12 (stereo not given)	/	/	/	/	/	4%
CN(Cc1ccccc1)C(=O)c1nc(-c2ccc(Cl)cc2)n2c1CCCCC2	/	/	i	/	i	1%
C=CCc1cccc2cc(-c3nc4ccc(C(=O)O)cc4[nH]3)c(=O)oc12	/	/	i	/	i	2%
CC(C)(C)NC(=O)C(c1ccco1)N(C(=O)Cn1nnc(-c2ccc(F)cc2)n1)c1cccc(F)c1 (stereo not given)	4%	-3%	i	17%	i	13µM*
Cc1c(C(=O)NCCc2cccnc2)cnn1-c1ncc2c(n1)-c1ccccc1CC2	/	/	/	/	/	1%
Cc1ccc(S(=O)(=O)Nc2cccc3ncccc23)s1	-6%	4.6µM*	?	?	5.8µM*	2%
CC1CCCCN1S(=O)(=O)c1ccc(C(=O)N(CCCN(C)C)c2nc3ccc(Br)cc3s2)cc1 (stereo not given)	-6%	?	23µM*	?	?	-2%
COc1ccc(NC(=O)N2CC3(CCN(S(=O)(=O)c4ccccc4)CC3)C2)cc1	/	/	/	/	/	3%
O=C(CN1CCc2ccccc2C1)Nc1ccccc1Cl	-7%	8%	i	-1%	i	2%
COc1cc(/C=N/NC(=O)COc2ccc(Cl)cc2)ccc1OS(=O)(=O)c1ccc(C)cc1	-1%	17%	16µM*	-1%	i	7%
CC(/C=N/NC(=O)c1cc(-c2ccc(Cl)cc2)nc2ccccc12)=C\c1ccco1	-1%	0.65µM*	0.92µM*	5.2µM*	1µM*	2%
CCc1ccc(N2C=C(C(=O)OC)C(c3ccc(OC)cc3)C(C#N)=C2N)cc1 (stereo not given)	/	/	18µM*	/	?	/
C[C@@H]1COC(=O)[C@H](Cc2ccc(F)cc2)CC/C=C/C[C@@H](CC(=O)N[C@@H](CO)Cc2ccccc2)C(=O)N1	-5%	2%	i	?	i	-1%
COc1ccc(CN=C2NN=C(c3ccc(Cl)cc3)CS2)cc1	1%	-8%	i	-1%	i	-1%
CC(C)c1c(C(=O)N2CCN(CCO)CC2)cnn1-c1nccc(-c2cccs2)n1	/	/	/	/	/	0%
CCOC(=O)c1cc(S(=O)(=O)N2CCN(c3ccc(F)cc3)CC2)[nH]n1	/	/	i	/	i	1%
CCCN1CNc2c(c(=O)[nH]c(=S)n2CCc2c(OC)cccc2OC)C1	/	/	/	/	/	1%
COc1cccc(N/C(SC)=C(/C#N)C(=O)NCc2cccs2)c1	-1%	1%	?	8%	i	3%
Brc1ccccc1OCCCCn1cnc2ccccc21	-2%	?	?	3%	5.2µM*	0%
CCc1nc2cc(C(=O)N3CCC[C@H]3CO)cc(NC(=O)c3ccccc3OC)c2n1C	/	/	/	/	/	-1%
SMILES	TSG101-PTAP inh	MCF10A rereplic	KB-V1 cytotox	SW480 rerep	KB-3-1 tox	PINK1 expr mod
COc1cc(NC(=O)CSc2nc3ncccc3o2)cc(OC)c1	/	/	i	/	i	1%
CC1(C)CC(=O)c2cc(-c3nc(-c4ccccc4)cs3)c(=O)[nH]c2C1	/	/	i	/	i	-1%
CCCC(=O)NCC(c1ccc2c(c1)OCO2)N1CCN(c2ccccc2)CC1 (stereo not given)	/	/	i	/	i	-1%
CCC(=O)NC(=S)Nc1ccc(N2CCOCC2)cc1	-3%	5%	i	1%	i	2%
CCCc1nc(NCc2ccccn2)c2nnn(Cc3ccccc3F)c2n1	-2%	0%	2.9µM*	-46%	?	5%
COc1ccccc1CNC(=O)CC(c1ccc(C)cc1)N1Cc2ccccc2C1=O (stereo not given)	/	/	i	/	i	7%
COc1cc(C(=O)Nc2ccc3c(c2)Cc2ccccc2-3)cc(OC)c1OC	-4%	8.2µM*	i	-2%	i	10%
O=C(CSc1nc2cc(Cl)c(Cl)cc2[nH]1)c1ccc2c(c1)OCO2	1%	2%	8.2µM*	-7%	15µM*	-1%
Cc1ccc2c(c1)c1c3n2CC(=C2C(=O)OC(C)(C)OC2=O)NC3CCC1 (stereo not given)	-9%	5%	21µM*	1%	i	-1%[38.3 µM]
COc1cccc(-c2nc(=S)c3c(n2Cc2ccco2)CCCC3)c1	-8%	21µM*	i	14%	i	6.3µM*
NS(=O)(=O)c1cccc(NC(=O)c2ccccc2NS(=O)(=O)c2ccc(F)cc2)c1	-4%	1%	i	-1%	i	1%
C(=C\c1nc(N2CCCCCC2)c2ccccc2n1)/c1ccccc1	-2%	21µM*	18µM*	?	i	35µM*
Cc1nc2ccccc2c(=O)n1/N=C/c1ccc2ccccc2c1O	-4%	2%	i	16µM*	?	5%
O=C(NC(=S)Nc1ccc2ncccc2c1)c1ccccc1	-2%	10%	i	-6%	?	8%
CC(C)c1ccc(NC(=O)c2ccc(=O)n(Cc3ccccc3)c2)cc1	/	/	?	/	?	2%
Fc1ccc(-[n+]2nc(Nc3ccccc3)sc2-c2ccc(OCc3ccccc3)cc2)cc1	/	1.3µM*	i	0%	?	?
O=C(NCC(c1cccs1)N1CCOCC1)c1cn(-c2ccccc2)nc1-c1ccc(Cl)cc1 (stereo not given)	-1%	13%	7.3µM*	?	?	-4%
O=c1cc(-c2ccc(F)cc2F)[nH]c2ccccc12	/	0%	/	-3%	/	/
